Records with an inconclusive call do not appear. Active and inactive are the calls of the source. Unless noted, calls come from the whole dose curve; as a rule, active = well fitted curve in the direction sought with a large enough effect; inconclusive = small, poorly fitted or top-dose-only effect, or another doubt; inactive = no such curve, though single readings can be large; an effect the other way counts as inactive or inconclusive.
Tests used:
[1] = Cell Viability - BJ (AID 421; calls by dose curve;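 note: potency is the fitted concentration of half-maximal effect; cells exposed to compound for 40 hours at 37 °C before readout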); settings: BJ fibroblast viability, qHTS
Summary of the method: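 Cytotoxicity in human BJ foreskin fibroblasts is scored as loss of cellular ATP after a 40-hour exposure, measured by luciferase luminescence. Controls are DMSO and 100 uM tamoxifen.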

[2] = Cell Viability - Jurkat (AID 426;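 active = dose-dependent loss of cell ATP signal giving a full or clear fitted curve, ranked by lower potency value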; note: potency is the fitted concentration of half-maximal effect); settings: qHTS
Summary of the method: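 Luminescent ATP read-out (CellTiter-Glo, 20 min at room temperature) after 40 hr compound exposure at 37 °C of Jurkat E6-1 cells, 5000/well. Decreased ATP taken as cytotoxicity; AC50 from standard Hill equation.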

[3] = Cell Viability - Hek293 (AID 427;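 active = compounds whose dose-response curve shows a full or clear partial loss of cell viability, called from curve shape rather than a numeric limit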;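 note: potency is the fitted concentration of half-maximal effect; cells exposed to compound for 40 hours at 37 °C before reading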); settings: qHTS
Summary of the method: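 qHTS, human embryonic kidney (adenovirus-transformed) cells; 40 hr cpd, 37 °C; CellTiter-Glo ATP luminescence. Norm: DMSO = 0, 100 uM tamoxifen = 100% inhibition. Hill-fit AC50.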

[4] = Cell Viability - HepG2 (AID 433; calls by dose curve;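 note: potency is the fitted concentration of half-maximal effect; potency for ATP loss meaning cytotoxicity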); settings: qHTS
Summary of the method: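 In this qHTS format, a 40 h, 37 °C compound incubation of HepG2 cells in complete medium precedes a 20 min CellTiter-Glo step at room temperature. Tamoxifen and doxorubicin serve as positive controls; Hill-equation fits yield AC50.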

[5] = Cell Viability - MRC5 (AID 434; calls by dose curve;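 note: potency is the fitted concentration of half-maximal effect; potency reflects cytotoxicity seen as loss of intracellular ATP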); settings: MRC5 lung fibroblast viability, qHTS
Summary of the method: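 Decrease in intracellular ATP, quantified by luciferase light output, reflects compound toxicity toward MRC5 cells exposed for 40 hr in complete culture medium. Concentration-response curves, scaled between DMSO and 100 uM tamoxifen, gave AC50 values.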

[6] = Cell Viability - SK-N-SH (AID 435; calls by dose curve; note: potency is the fitted concentration of half-maximal effect); settings: SK-N-SH neuroblastoma cell viability qHTS
Summary of the method: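 Human neuroblastoma line, 40 h exposure at 37 °C, ATP quantified via luciferase luminescence; DMSO and 100 uM tamoxifen define 0 and 100% inhibition for AC50 fitting.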

[7] = target: Mitogen-activated protein kinase 10 (Mus musculus) (UniProt Q61831); experiment: JNK3 AlphaScreen Assay (AID 530; active = well fitted curve in either direction with a large enough effect, not every such curve was filed as active;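 note: kinase came from lysate of stimulated human HepG2 cells; signal reports phosphorylation of biotinylated GST-cJun 1-79 at Ser73 with 10 µM ATP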); settings: JNK3 lysate, c-Jun phosphorylation; series mostly up to 57.1 µM
Summary of the method: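 Biotinylated GST-cJun(1-79) served as substrate for JNK3 in HepG2 lysates stimulated with IL-1beta and TNF-alpha. ATP was 10 uM final, pH 7.6. Ser73 phosphorylation was quantified by AlphaScreen (680 nm excitation).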

[8] = Cell Viability - N2a (AID 540); settings: N2a mouse neuroblastoma cell viability; series mostly up to 92.2 µM; note: nearly all actives have a fitted effect of over 45% in size
Summary of the method: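 N2a mouse neuroblastoma, 1500 cells/well, 5 hr settle; compound 40 hr, 37 °C; CellTiter-Glo 20 min RT; luminescence; Hill-fit AC50.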

[9] = Cell Viability - HUV-EC-C (AID 542); settings: HUV-EC-C endothelial cell viability, qHTS; series mostly up to 92.2 µM; note: nearly all actives have a fitted effect of over 35% in size
Summary of the method: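 Luminescent ATP read-out (CellTiter-Glo, 20 min room temperature) after 40 hr compound treatment of HUV-EC-C cells at 37 °C. Concentration-response data fitted with the standard Hill equation to give AC50; tamoxifen and doxorubicin served as positive controls.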

[10] = Cell Viability - H-4-II-E (AID 543); settings: H-4-II-E rat hepatoma viability; series mostly up to 92.2 µM; note: nearly all actives have a fitted effect of over 35% in size
Summary of the method: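 qHTS, rat hepatoma H-4-II-E, 1500 cells/well; 40 hr compound exposure, 37 °C; CellTiter-Glo ATP luminescence after 20 min RT; AC50 by standard Hill fit.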

[11] = Cell Viability - SH-SY5Y (AID 544); settings: SH-SY5Y neuroblastoma cell viability; series mostly up to 92.2 µM; note: nearly all actives have a fitted effect of over 55% in size
Summary of the method: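 SH-SY5Y, 1500 cells/well, 5 hr pre-incubation 37 °C; cpd 40 hr 37 °C; CellTiter-Glo 20 min RT; luminescence (ATP) read. qHTS concentration-response, Hill fit → AC50. Tamoxifen, doxorubicin as positive controls.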

[12] = Cell Viability - Renal Proximal Tubule (AID 545); settings: renal proximal tubule cells viability, primary cells of rat origin; series mostly up to 91.7 µM; note: nearly all actives have a fitted effect of over 40% in size
Summary of the method: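 In this qHTS format, normal rat kidney-derived proximal tubule cells in complete culture medium receive compound titrations, then sit 40 hours at 37 °C before luciferase-based ATP quantitation; potency is reported as AC50 from concentration-response curves.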

[13] = Cell Viability - Mesenchymal (AID 546); settings: mesenchymal cells viability, qHTS; series mostly up to 91.7 µM;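 note: cells exposed to compound for 40 hours before reading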
Summary of the method: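 In this qHTS cytotoxicity format, glomerulus-derived human mesenchymal kidney cells received compound for 40 hr, then luciferase-based ATP quantitation. Concentration-response data were fitted with the Hill equation.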

[14] = Cellular Toxicity (caspase-3) HepG2 (AID 654); settings: HepG2 caspase-3 activation, luminescence, 0% = DMSO only, 100% = tamoxifen; series mostly up to 92.2 µM;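 note: cells exposed to compound for 16 hours before reading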
Summary of the method: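 Luminescent Caspase-Glo 3/7 readout after 16 hr compound exposure of human hepatocellular carcinoma HepG2 cells at 37 °C; qHTS concentration-response, normalized DMSO = 0%, 100 uM tamoxifen = 100%; AC50 by standard Hill equation.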

[15] = Cellular Toxicity (caspase-3) Jurkat (AID 655); settings: Jurkat caspase-3 activation, luminescence, DMSO = 0%, tamoxifen = 100%; series mostly up to 92.2 µM;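 note: cells exposed to compound for 16 h at 37 °C before reading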
Summary of the method: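 qHTS in human Jurkat T-cell leukemia line: 16 hr compound treatment at 37 °C, caspase-3/7 activity measured by Caspase-Glo luminescence. AC50 derived from Hill equation.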

[16] = Cellular Toxicity (caspase-3) HUV-EC-C (AID 656); settings: HUV-EC-C cells, caspase-3 activation (apoptosis), vehicle = 0, 100 µM tamoxifen = 100%; series mostly up to 92.2 µM;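 note: cells exposed to compound for 16 h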
Summary of the method: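 Concentration-dependent caspase 3/7 induction was assessed in HUV-EC-C cells exposed for 16 hours. Data scaled between DMSO and tamoxifen (100 uM) controls.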

[17] = Cellular Toxicity (caspase-3) SHSY5Y (AID 657); settings: SH-SY5Y caspase-3 activation, DMSO zero, 10 µM staurosporine = 100%; series mostly up to 91.7 µM;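 note: cells exposed to compound for 16 hours at 37 °C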
Summary of the method: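 Readout: caspase-cleaved peptide-aminoluciferin substrate driving luciferase light in SH-SY5Y neuroblastoma cells after 16 h treatment. Response normalized to DMSO and 10 uM staurosporine controls.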

[18] = Cellular Toxicity (caspase-3) BJ (AID 658); settings: BJ fibroblasts, luminescence, normalized: DMSO 0%, staurosporine 100%; series mostly up to 91.7 µM
Summary of the method: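 Plated BJ cells (1000/well) rested 5 hr, received compound for 16 hr at 37 °C, then Caspase-Glo 3/7 reagent for 1 hr at room temperature before luminescence reading.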

[19] = Cellular Toxicity (caspase-3) MRC-5 (AID 659); settings: MRC-5 cells, luminescence, normalized: DMSO 0%, 10 µM staurosporine 100%; series mostly up to 91.7 µM;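 note: cells exposed to compound for 16 h at 37 °C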
Summary of the method: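 Apoptosis readout in MRC-5 cells: luciferase light generated after caspase 3/7 cleaves a peptide-aminoluciferin substrate, measured post 16 hr compound incubation at 37 °C.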

Measured: Potency

C[C@@H]1[C@H](O)[C@@H](C)/C=C/C=C/C=C/C=C/C=C/C=C/C=C/[C@H](O[C@@H]2O[C@H](C)[C@@H](O)[C@H](N)[C@@H]2O)C[C@@H]2O[C@](O)(C[C@@H](O)C[C@@H](O)[C@H](O)CC[C@@H](O)C[C@@H](O)CC(=O)O[C@H]1C)C[C@H](O)[C@H]2C(=O)O
inactive: [1] > 92 µM | [2] > 92 µM | [3] > 92 µM | [4] > 92 µM | [5] > 92 µM | [6] > 92 µM | [7] | [8] | [9] | [10] | [11] | [12] | [13] | [14] | [15] | [16] | [17] | [18] | [19]

Source: PubChem BioAssay (NCATS)
